22 compounds from PubChem BioAssay AID493084 (National Center for Advancing Translational Sciences (NCATS), 2011) can be followed below.

The structures appear in SMILES notation. About 650 (0.18%) of roughly 360,000 compounds were called active. This excerpt belongs to a sample that is enriched for actives. Values without a mark were called inactive. No stated cut-off is given here; in the data, active means activation above about 30%; inactive means the rest.

The target in the assay is Thyrotropin-releasing hormone receptor (Homo sapiens) (UniProt P34981). The assay is described as follows: qHTS for Small Molecule Agonists and Allosteric Enhancers of Human TRH Receptor: Primary Screen for Agonists. Further: 0% is about no effect. Particulars: TRHR cells, calcium flux fluo-8, FDSS agonist mode; at 2 µM; active compounds read high. Put shortly: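 TRHR-expressing cells, plated overnight in medium with 10% serum, were loaded with fluo-8 calcium dye at room temperature. After a 10 s baseline, library compound was pin-added and calcium release was recorded kinetically (ex 480/em 530) as agonist response.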
Thyrotropin-releasing hormone receptor (Homo sapiens), sequence (P34981 whole entry, looked up): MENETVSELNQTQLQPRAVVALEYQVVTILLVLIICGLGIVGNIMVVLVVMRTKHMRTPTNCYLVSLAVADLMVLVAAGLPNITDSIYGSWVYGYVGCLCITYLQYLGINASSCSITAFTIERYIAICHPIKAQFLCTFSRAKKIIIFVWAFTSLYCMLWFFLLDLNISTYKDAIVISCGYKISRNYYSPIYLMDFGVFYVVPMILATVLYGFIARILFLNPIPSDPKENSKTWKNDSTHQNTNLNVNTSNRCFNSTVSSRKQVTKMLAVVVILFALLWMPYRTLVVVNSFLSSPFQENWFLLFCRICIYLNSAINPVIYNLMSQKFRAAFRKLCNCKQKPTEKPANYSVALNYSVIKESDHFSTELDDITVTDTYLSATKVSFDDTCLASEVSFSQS
For orientation: Quantitative high-throughput screening tests each substance at several concentrations.
Consider `Cc1cccc(NC(=O)N2CCC(CN3CCc4ccccc4C3)CC2)c1C`, for which the activation is -0.238%.
Then `O=C(NCc1ccc(Cl)cc1)c1ccc2c(c1)nnn2C1CCCC1`, with -0.129%; and `O=C1CC(c2nnc(Cc3ccc(Cl)cc3)o2)CN1c1ccccc1` (configuration not stated), with -0.928%.
Then `COC(=O)c1ccccc1NC(=O)c1cc(-c2ccccc2O)no1`, with -0.321%.
Then `O=C(NCCc1ccccc1)C(=O)NCC(c1ccco1)S(=O)(=O)c1ccccc1` (configuration not stated), with -0.0493%; and `COc1cccc(C(=O)c2sc3nc(-c4ccccc4)cc(C(F)(F)F)c3c2N)c1`, with 106% (active); and `CN(Cc1ccccc1)C(=O)c1cn(C)c2ccc(S(=O)(=O)N3CCCCC3)cc2c1=O`, with 0.115%.
On to `CCOC(=O)c1ccc2[nH]c3c(c2c1)CCCC3NC=O` (configuration not stated), for which the activation is 0.37%.
Under `Cc1noc(C)c1-c1ccc2ncnc(NCc3ccc(F)c(F)c3)c2c1` stands 21.5%; under `Cc1c(NC(=O)C(C)(C)C)cccc1-c1nc2ccccc2s1`, 1.53%.
In the case of `CN(c1ccccc1)c1ccc(/C=c2\s/c(=C(/C#N)C(=O)C(C)(C)C)n(Cc3ccco3)c2=O)cc1`, the activation was 40.8% (active).
Under `CN(C)c1ccc(/C=C2\NC(=S)N(Cc3ccccc3)C2=O)cc1` stands 94.7% (active); under `O=C1CCN(Cc2ccc([N+](=O)[O-])cc2)CCN1[C@H](CO)Cc1ccccc1`, 1.11%; under `Cc1ccc(Cl)cc1N1CCN(C(=O)c2cn(C)c3ccc(S(=O)(=O)N(C)C4CCCCC4)cc3c2=O)CC1`, -1.19%.
On to `Cc1ccc(C2c3[nH]c4ccccc4c3CCN2C(=O)c2cccc(C)c2)cc1` (configuration not stated), for which the activation is 0.132%.
Under `COc1cc(OC)c(OC)cc1/C=C/c1nc2cc3ccccc3cc2c(=O)n1-c1ccc(F)c(Cl)c1` stands 0.234%; under `N#Cc1nc(Nc2cc(F)cc(Cl)c2)nc(NC2CCCC2)n1`, 1.3%.
`CCCCCCc1cc2cc(-c3nnc(-c4ccccc4)o3)c(=O)oc2cc1O`: the activation was 185% (active).
Consider `COc1ccc(-c2cc(C(=O)NCc3cc(OC)c(OC)c(OC)c3)[nH]n2)cc1`, for which the activation was -0.734%.
Under `COc1cccc2c1cc1c(=O)n(CC(=O)N3CCN(c4ccccc4)CC3)nc(C)n12` stands 0.0688%; under `O=[S+]([O-])(c1ccc2c(c1)OCCO2)N1CCN([S+](=O)([O-])c2c(Cl)cc(Cl)cc2Br)CC1`, -1.11%.
With `COc1ccc(Cn2c(=O)c3oc4ccccc4c3n(CC(=O)Nc3ccc(F)cc3F)c2=O)cc1`, the activation is 1.15%.
